ELG1 DNA repair – blocks ELG1-dependent DNA repair in HEK293T cells; hit rate 2.3% among 330,000; HEK293T ELG1-luciferase reporter, luminescence, 16 h; DNA damage induced by 5-fluorouridine; Potency, µM (top dose mostly 46.1 µM), without a hit: at the highest dose activity change, negative = inhibition, actives largely listed as inhibitors; note: potency is the fitted concentration of half-maximal effect; nearly all actives have a fitted effect of over 55% in size
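Reporter activity after DNA damage by 5-fluorouridine is monitored. Compound-treated cells incubate 16 hr at 37 °C, then ONE-Glo is added for 30 min before luminescence reading.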
DT40 TDP1 no CPT – qHTS for Inhibitors of human tyrosyl-DNA phosphodiesterase 1 (TDP1): qHTS in cells in absence of CPT. hit rate 15% among 420,000. Potency, µM (doses to about 46.2 µM), for the others: at the highest dose activity change, negative = growth inhibition, actives largely listed as inhibitors. DT40 Tdp1-/- hTDP1 cells, no CPT, ATP luminescence, 48 h. AID 686978, 2013; note: potency is the fitted concentration of half-maximal effect; nearly all actives have a fitted effect of over 55% in size
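Growth of hTDP1-complemented DT40 Tdp1-knockout cells is measured by ATP luminescence after at least 48 hr compound exposure at 37 °C, with DMSO substituting for the 20 nM CPT used in the parallel screen.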
IL-1B inflam inh – blocks inflammasome-driven IL-1 beta release; THP-1 LPS/ATP IL-1B secretion, AlphaLISA, 16 h; stronger effect = lower value; activity change, % at 57.5 µM; hit rate 4.7% among 360,000; AID 743279; in the data active = activity change below about -50%; inconclusive = mostly about -30% to -49%
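Secreted IL-1B measured by AlphaLISA bead assay after 16 h compound exposure of THP-1 cells; compounds (final up to 57.5 uM) added 1 h before LPS (250 ng/mL) and ATP (1.25 mM) stimulation; lower signal means less secretion.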
Gal4-VP16 FLuc – counter-screen for ROR gamma inhibitors: Gal4-VP16 reporter; Drosophila S2 Gal4-VP16 UAS-luciferase, luminescence, 20 h; Potency, µM (titrated, usually from 53.6 µM), for the others: at the top dose activity, negative = inhibition, usual class: inhibitors; hit rate 3.5% among 310,000;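 note: Gal4-VP16 expression switched on by copper sulfate through the metallothionein promoter; potency is the fitted concentration of half-maximal effect; nearly all actives have a fitted effect of over 50% in size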
RORgamma inh – blocks mouse ROR gamma transcriptional activity. hit rate 5.4% among 310,000. Drosophila S2 Gal4-RORgamma UAS-luciferase reporter, 20 h. Potency, µM (highest dose often 53.6 µM), for inactives: at the highest dose activity change, negative = inhibition, actives largely listed as inhibitors. P51450; note: potency is the fitted concentration of half-maximal effect; nearly all actives have a fitted effect of over 60% in size
Target sequence (P51450 whole entry, looked up, the tested form may be a part): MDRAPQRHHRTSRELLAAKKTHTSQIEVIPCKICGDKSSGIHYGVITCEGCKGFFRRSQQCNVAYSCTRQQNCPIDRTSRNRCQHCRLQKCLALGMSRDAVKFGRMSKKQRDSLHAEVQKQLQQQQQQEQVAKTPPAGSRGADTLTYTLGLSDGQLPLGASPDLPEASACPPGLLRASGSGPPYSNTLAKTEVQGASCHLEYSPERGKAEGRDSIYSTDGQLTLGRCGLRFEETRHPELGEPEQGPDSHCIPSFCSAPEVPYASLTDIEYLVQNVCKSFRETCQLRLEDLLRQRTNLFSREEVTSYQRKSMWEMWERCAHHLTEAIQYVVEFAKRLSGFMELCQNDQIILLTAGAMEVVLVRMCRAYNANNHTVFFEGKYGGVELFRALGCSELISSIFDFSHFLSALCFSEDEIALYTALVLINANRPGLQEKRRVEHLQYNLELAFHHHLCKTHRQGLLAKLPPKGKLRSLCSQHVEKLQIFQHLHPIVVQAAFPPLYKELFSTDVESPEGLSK
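Drosophila S2 cells stably expressing Gal4-DBD/mouse RORγ fusion under metallothionein promoter plus UAS-luciferase; compound 1 h, then 700 uM CuSO4 induction for 20 h at ambient temperature; inhibition read as reduced luminescence.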
TDP1 cell CPT – growth inhibition of DT40 Tdp1-/-;hTDP1 cells with camptothecin (screen for TDP1 inhibitors); Potency, µM (doses to about 46.2 µM), without a hit: top-dose activity change, negative = growth inhibition, most hits filed as inhibitors; AID 686979; hit rate 12% among 420,000; chicken DT40 Tdp1-/-;hTDP1 cells + 20 nM CPT, ATP luminescence, 48 h; note: potency is the fitted concentration of half-maximal effect; nearly all actives have a fitted effect of over 55% in size
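Chicken DT40 Tdp1-/- cells complemented with human TDP1, 400 cells/well, exposed to compounds plus 20 nM camptothecin for at least 48 h at 37 C; viability read as ATP content by CellTiter-Glo luminescence.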
Numbers without * were called inactive; u = inconclusive; x = not tested or not shown; [ ] = another dose, or the depositor's remark. Only some compounds are listed: those with a hit (about 21% of all), similar ones and a draw of the others. Unless noted, calls come from the whole dose curve; as a rule, active = well fitted curve in the direction sought with a large enough effect; inconclusive = small, poorly fitted or top-dose-only effect, or another doubt; inactive = no such curve, though single readings can be large; an effect the other way counts as inactive or inconclusive. % is set by controls: 0 for no effect and ±100 for the full control effect.

SMILES	ELG1 DNA repair	DT40 TDP1 no CPT	IL-1B inflam inh	Gal4-VP16 FLuc	RORgamma inh	TDP1 cell CPT
CNS(=O)(=O)c1cccc(C(=O)OCC(=O)/C=C2/N(C)c3ccccc3C2(C)C)c1	u	18µM*	11	0.4µM*	u	21µM*
CC(C)Cc1ccc(C(=O)Nc2ccc(Cc3ccncc3)cc2)o1	21µM*	u	-91*	-12%	u	u
Clc1ccc2nc(N3CCNCC3)nc(-c3ccccc3)c2c1	u	9.2µM*	-95*	u	u	18µM*
COc1ccc(NC(=O)c2cc(-c3cc(F)ccc3OC)n[nH]2)cc1OC	x	23µM*	-5	x	x	21µM*
COCCNC(=O)C1CCCN(C(=O)c2ccnc(Cl)c2)CC1 (stereo not drawn)	x	-16%	-62*	x	x	-11%
O=C(c1cccc([N+](=O)[O-])c1)N1c2ncnn2C2(CCCCC2)[C@@H]2CCCC[C@@H]21	x	8.2µM*	x	x	x	u
OCCN1CCN(Cc2ccc3c(c2)CN(Cc2cccn2-c2ccccn2)CCO3)CC1	x	-20%	x	x	x	-5%
Cc1ccc(S(=O)(=O)Oc2ccccc2/C=N/NC(N)=S)cc1	21%	6.5µM*	16	u	u	4.1µM*
COc1cc(-c2cc(C)c3c(OC)ccc(OC)c3n2)cc2c1OCCN(C(=O)Cn1nc(C)cc1C)C2	x	-30%	x	x	x	1%[9.04 µM]
Cc1ccccc1-n1c(SCC(=O)c2c(N)n(C3CC3)c(=O)[nH]c2=O)nnc1N1CCOCC1	-5%	-20%	-4	x	x	13%
COc1ccccc1Cc1c(C2CCCCC2)nc2ccc(C)cn12	x	23µM*	-17	x	x	21µM*
O=C(c1ccc2c(=O)n3c(nc2c1)CCCCC3)N1CCN(C(c2ccccc2)c2ccccc2)CC1	23µM*	u	u	6%	35%	u
CCOc1ccc(N2CC(NC(=O)C3CCCCC3)CC2=O)cc1 (stereo not drawn)	x	-2%	x	x	x	-7%
COc1ccc(N(C(=O)c2snc(C(N)=O)c2N)C(C(=O)NC2CCCC2)c2ccc(OC)c(OC)c2)cc1 (stereo not drawn)	-3%	-21%	-21	-15%	7%	-18%
COc1cc(SC)ccc1C(=O)Nc1ccc2c(c1)OCCO2	u	u	u	u	11µM*	u
Cc1ccc2nc(SCC(=O)Nc3ccccc3N3CCOCC3)c(C#N)cc2c1	4.1µM*	3.3µM*	-3	u	-38%	4.6µM*
COc1cccc(CNC(=O)[C@@H]2CCCN2C(=O)[C@H]2CCCCN2C(=O)c2ccccc2C)c1	x	1%	4	x	x	0%
COCC(=O)N1CCC2(CCCN(c3ncccn3)C2)CC1	x	0%	x	-3%	0%	8%
CCOc1ccc(CCNC(=O)c2c3c(nc4ccccc24)C(=O)N(C2CCCCC2)C3)cc1	x	21µM*	x	x	x	16µM*
COc1cc(F)ccc1-c1csc(C(O)c2ccccc2)n1 (stereo not drawn)	x	u	-16	x	x	26µM*
COc1cc2c(cc1OC)-c1cc(Nc3cccc(F)c3)nc(=O)n1CC2	u	u	-26	-13%	11%	4%
CCCCCCn1ccc(=N)cc1	3.7µM*	0.21µM*	-12	7.1µM*	-36%	0.21µM*
CCCOc1cccc(OCC(=O)Nc2nc3ccccc3[nH]2)c1	3%	u	10	u	10µM*	u
CCOC(=O)[C@]12CCC=C1N(Cc1ccc(Cl)cc1Cl)C(=O)[C@H](CC(=O)NCc1cccc3ccccc13)C2	x	23µM*	-30	x	x	u
COc1cc2c(cc1NC(=O)COC(=O)[C@@H](NC(=O)c1ccccc1)C(C)C)oc1ccccc12	u	u	10	u	8.9µM*	u
SMILES	ELG1 DNA repair	DT40 TDP1 no CPT	IL-1B inflam inh	Gal4-VP16 FLuc	RORgamma inh	TDP1 cell CPT
O=C(Nc1nc(-c2ccccc2)cs1)C1COc2ccccc2O1 (stereo not drawn)	12%	u	-5	15%	25%	-5%
COc1cc(C(C)=O)ccc1OCC(O)CN(CCO)Cc1ccccc1 (stereo not drawn)	-10%	-2%	-3	-13%	8%	-3%
COc1ccccc1-n1c(SC(C)C(=O)NCC2CCCO2)nc2cc(Cl)ccc2c1=O (stereo not drawn)	-9%	u	-7	x	x	-22%
Clc1ccc(Cn2c(/C=C/c3ccco3)nc3ccccc32)cc1	u	u	-94*	u	u	u
NC(CCc1ccccc1)c1csc(NC(=O)NCCc2ccccc2)n1 (stereo not drawn)	x	u	u	x	x	23µM*
CC(=O)Nc1ccc(C(=O)Nc2ccc(S(=O)(=O)N3CCCCC3)cc2)cc1	-8%	-24%	25	-1%	9%	-29%
CCN1C(N(C)CCc2c[nH]c3ccccc23)=N[C@@H](c2cccc(C(F)(F)F)c2)C(C(=O)OC)=C1C	26%	23µM*	u	x	x	9.2µM*
CC(C)CN(CCCNC(=O)c1cn(C)c2ccc(S(=O)(=O)N(C)C3CCCCC3)cc2c1=O)CC(C)C	x	0%	x	x	x	8%
COc1ccccc1NC(=O)N(CCCN1CCOCC1)Cc1cc2cc3c(cc2[nH]c1=O)OCO3	6%	u	-17	-8%	-24%	-16%
O=C(NCc1ccc2c(c1)OCO2)c1ccc(Br)cc1	9%	-20%	-3	2%	25%	0%
CCC1=C2CC[C@H]3C(=O)N(c4ccccc4)C(=O)[C@H]3[C@H]2[C@@]2(Cc3ccccc3)C(=NCc3ccccc3)OC(=O)N2C1=O	x	x	x	-8%	-1%	x
O=C(COC(=O)/C=C/c1cccc(F)c1)NC1CCCCC1	x	-1%	0	x	x	6%
CCOC(=O)CSc1nc(-c2ccccn2)ncc1OC	-9%	4.6µM*	33	-6%	u	8.2µM*
CN(C)CCNC(=O)c1ccc(Sc2ccc(Br)cc2)c([N+](=O)[O-])c1	-11%	23µM*	-70*	-21%	-31%	16µM*
CC(=O)c1cccc(NC(=O)N2CCCc3ccccc32)c1	u	-9%	14	19%	u	1%
Cc1ccc2nc(NC(=O)c3ccco3)sc2c1	u	8.2µM*	11	7.1µM*	8.9µM*	u
CCc1c(C)nc2c(-c3ccccc3)c(-c3ccccc3)[nH]n2c1=O	-13%	2.1µM*	13	1%	-15%	2.3µM*
CCOC(=O)c1cnc2ccc(Cl)cc2c1Nc1ccc(S(=O)(=O)Nc2ncccn2)cc1	7%	-15%	27	-10%	12%	-20%

Screens from PubChem.
